According to PubChem BioAssay AID1159580 (chemical genetic matrix, 2015):
Screen size: about 5,500 compounds; about 2,000 (36%) were called active. About 18% were inconclusive and are not listed. Cut-off read from the data, not from the text of the source: active = normalized growth mostly below about 0.91 (no sharp cut-off); inconclusive = no clear call, values can overlap the other calls; inactive = mostly above about 0.92. This is one part of the list.

Assay: chemical genetic growth profiling, strain panel (AID 1159580);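 note: tested at 20 µM; growth read once vehicle control cultures reached saturation at 30 °C; 1 = growth at the plate median or of vehicle wells; lower values mean less growth of the strain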
Conditions: growth OD
[1] = S. cerevisiae deletion strains, locus YDL101C, strain DUN1, hits give low values
[2] = S. cerevisiae deletion strains, locus YHR030C, strain SLT2, hits give low values

Measured: normalized growth

N#CC(NCc1ccccc1)c1ccc(Cl)c(Cl)c1 (stereo not given)
inactive: S. cerevisiae deletion strains, locus YAL013W, strain DEP1, hits give low values 1 | S. cerevisiae deletion strains, locus YBR229C, strain ROT2, hits give low values 0.983 | [1] 0.974 | S. cerevisiae deletion strains, locus YDR150W, strain NUM1, hits give low values 0.923 | S. cerevisiae deletion strains, locus YEL061C, strain CIN8, hits give low values 0.985 | S. cerevisiae deletion strains, locus YGR078C, strain PAC10, hits give low values 0.984 | S. cerevisiae deletion strains, locus YGR229C, strain SMI1, hits give low values 0.989 | [2] 0.887 | S. cerevisiae deletion strains, locus YHR087W, strain rtc3, hits give low values 1.01 | S. cerevisiae deletion strains, locus YJR043C, strain POL32, hits give low values 1.01 | S. cerevisiae deletion strains, locus YJR075W, strain HOC1, hits give low values 0.968 | S. cerevisiae deletion strains, locus YLR039C, strain RIC1, hits give low values 0.929 | S. cerevisiae deletion strains, locus YLR058C, strain SHM2 (second series), hits give low values 0.995 | S. cerevisiae deletion strains, locus YLR085C, strain ARP6, hits give low values 0.977 | S. cerevisiae deletion strains, locus YLR262C, strain YPT6, hits give low values 0.957 | S. cerevisiae deletion strains, locus YML094W, strain GIM5, hits give low values 0.958 | S. cerevisiae deletion strains, locus YMR219W, strain ESC1, hits give low values 0.998 | S. cerevisiae deletion strains, locus YMR263W, strain SAP30, hits give low values 0.974 | S. cerevisiae deletion strains, locus YMR307W, strain GAS1, hits give low values 0.818 | S. cerevisiae deletion strains, locus YNL128W, strain TEP1, hits give low values 0.994 | S. cerevisiae deletion strains, locus YNL153C, strain GIM3, hits give low values 0.98 | S. cerevisiae deletion strains, locus YNL298W, strain CLA4 (second series), hits give low values 0.96 | S. cerevisiae deletion strains, locus YNL322C, strain KRE1, hits give low values 1.01 | S. cerevisiae deletion strains, locus YNR030W, strain Alg12, hits give low values 0.968 | S. cerevisiae deletion strains, locus YOL006C, strain TOP1, hits give low values 0.982 | S. cerevisiae deletion strains, locus YPL055C, strain LGE1, hits give low values 0.988 | S. cerevisiae deletion strains, locus YPL241C, strain CIN2, hits give low values 0.938 | S. cerevisiae deletion strains, locus YPR135W, strain CTF4, hits give low values 0.938 | S. cerevisiae strains, strain wild type, hits give low values 1
active: S. cerevisiae deletion strains, locus YDL134C, strain PPH21, hits give low values 0.848

Cc1oc(C(C)(C)C)cc1-c1cc(N)n(-c2ccc(I)cc2)n1
active: [2] 0.717 | S. cerevisiae deletion strains, locus YLR113W, strain HOG1, hits give low values 0.815 | S. cerevisiae deletion strains, locus YMR277W, strain FCP1, hits give low values 1.13 [resistant]
inactive: S. cerevisiae deletion strains, locus YAR019C, strain CDC15, hits give low values 1 | S. cerevisiae deletion strains, locus YBL105C, strain PKC1, hits give low values 1.01 | S. cerevisiae deletion strains, locus YBR135W, strain CKS1, hits give low values 1.02 | S. cerevisiae deletion strains, locus YBR136W, strain MEC1, hits give low values 0.992 | S. cerevisiae deletion strains, locus YBR160W, strain CDC28, hits give low values 1.01 | S. cerevisiae deletion strains, locus YDL017W, strain CDC7, hits give low values 1.01 | S. cerevisiae deletion strains, locus YDL028C, strain MPS1, hits give low values 0.976 | [1] 0.987 | S. cerevisiae deletion strains, locus YDL108W, strain KIN28, hits give low values 1.02 | S. cerevisiae deletion strains, locus YDL132W, strain cdc53, hits give low values 1.01 | S. cerevisiae deletion strains, locus YDL214C, strain PRR2, hits give low values 1.15 | S. cerevisiae deletion strains, locus YDR052C, strain DBF4, hits give low values 1 | S. cerevisiae deletion strains, locus YDR054C, strain cdc34, hits give low values 1.01 | S. cerevisiae deletion strains, locus YDR226W, strain ADK1, hits give low values 0.987 | S. cerevisiae deletion strains, locus YDR477W, strain SNF1, hits give low values 0.956 | S. cerevisiae deletion strains, locus YER123W, strain YCK3, hits give low values 0.946 | S. cerevisiae deletion strains, locus YER133W, strain GLC7, hits give low values 0.992 | S. cerevisiae deletion strains, locus YFL009W, strain cdc4, hits give low values 0.992 | S. cerevisiae deletion strains, locus YFL029C, strain CAK1, hits give low values 0.995 | S. cerevisiae deletion strains, locus YFR003C, strain YPI1, hits give low values 1 | S. cerevisiae deletion strains, locus YFR019W, strain FAB1, hits give low values 0.967 | S. cerevisiae deletion strains, locus YFR028C, strain CDC14, hits give low values 1 | S. cerevisiae deletion strains, locus YGR040W, strain KSS1, hits give low values 0.985 | S. cerevisiae deletion strains, locus YGR052W, strain FMP48, hits give low values 0.985 | S. cerevisiae deletion strains, locus YGR092W, strain DBF2, hits give low values 0.882 | S. cerevisiae deletion strains, locus YHR079C, strain IRE1, hits give low values 0.894 | S. cerevisiae deletion strains, locus YHR082C, strain KSP1, hits give low values 0.957 | S. cerevisiae deletion strains, locus YHR205W, strain SCH9, hits give low values 0.885 | S. cerevisiae deletion strains, locus YIL147C, strain SLN1, hits give low values 0.997 | S. cerevisiae deletion strains, locus YJL095W, strain BCK1, hits give low values 0.851 | S. cerevisiae deletion strains, locus YJL128C, strain PBS2, hits give low values 0.961 | S. cerevisiae deletion strains, locus YJL157C, strain FAR1, hits give low values 0.979 | S. cerevisiae deletion strains, locus YJR016C, strain ILV3, hits give low values 1.01 | S. cerevisiae deletion strains, locus YJR066W, strain TOR1 (second series), hits give low values 0.936 | S. cerevisiae deletion strains, locus YJR066W, strain TOR1, hits give low values 0.903 | S. cerevisiae deletion strains, locus YKL048C, strain ELM1, hits give low values 0.98 | S. cerevisiae deletion strains, locus YKL101W, strain HSL1, hits give low values 0.948 | S. cerevisiae deletion strains, locus YKL193C, strain SDS22, hits give low values 1.02 | S. cerevisiae deletion strains, locus YKL203C, strain TOR2, hits give low values 1.05 | S. cerevisiae deletion strains, locus YLR133W, strain CKI1, hits give low values 0.943 | S. cerevisiae deletion strains, locus YLR403W, strain SFP1, hits give low values 0.965 | S. cerevisiae deletion strains, locus YML070W, strain DAK1, hits give low values 0.971 | S. cerevisiae deletion strains, locus YMR001C, strain CDC5, hits give low values 1 | S. cerevisiae deletion strains, locus YMR205C, strain PFK2 (second series), hits give low values 0.94 | S. cerevisiae deletion strains, locus YNL006W, strain LST8, hits give low values 1.01 | S. cerevisiae deletion strains, locus YNL020C, strain ARK1, hits give low values 0.968 | S. cerevisiae deletion strains, locus YNL161W, strain CBK1, hits give low values 1.02 | S. cerevisiae deletion strains, locus YNL183C, strain NPR1, hits give low values 0.988 | S. cerevisiae deletion strains, locus YNL207W, strain RIO2, hits give low values 1.02 | S. cerevisiae deletion strains, locus YNL222W, strain SSU72, hits give low values 1.03 | S. cerevisiae deletion strains, locus YNL307C, strain MCK1 (second series), hits give low values 0.935 | S. cerevisiae deletion strains, locus YOL078W, strain AVO1, hits give low values 1.03 | S. cerevisiae deletion strains, locus YOL136C, strain PFK27, hits give low values 0.959 | S. cerevisiae deletion strains, locus YOR061W, strain CKA2, hits give low values 0.944 | S. cerevisiae deletion strains, locus YOR119C, strain RIO1, hits give low values 0.972 | S. cerevisiae deletion strains, locus YOR231W, strain MKK1, hits give low values 0.927 | S. cerevisiae deletion strains, locus YOR329C, strain SCD5, hits give low values 1.01 | S. cerevisiae deletion strains, locus YPL031C, strain PHO85, hits give low values 0.983 | S. cerevisiae deletion strains, locus YPL153C, strain RAD53, hits give low values 0.987 | S. cerevisiae deletion strains, locus YPL204W, strain HRR25, hits give low values 0.964 | S. cerevisiae deletion strains, locus YPL209C, strain IPL1, hits give low values 1.01 | S. cerevisiae deletion strains, locus YPL256C, strain CLN2, hits give low values 0.892 | S. cerevisiae deletion strains, locus YPR025C, strain CCL1, hits give low values 1.01 | S. cerevisiae deletion strains, locus YPR106W, strain ISR1, hits give low values 0.992 | S. cerevisiae deletion strains, locus YPR111W, strain DBF20, hits give low values 0.989 | S. cerevisiae deletion strains, strain NNK1, hits give low values 1 | S. cerevisiae deletion strains, strain TSCII, hits give low values 1.01
